Compound activity (PubChem)
A selection: hits, their analogues and other compounds. The true share with any hit is near 3.6%.
mHTT CaM bind: disrupts binding of mutant huntingtin to calmodulin | P42858 | AlphaScreen His-mHTT/GST-CaM binding, luminescence | inhibition, % at 15 µM | actives 3.6% (n = 190,000) | AID 1671202
Pf apPOL block: Pf-apPOL DNA polymerase inhibition | inhibition, % at 10 µM | actives 0.25% (n = 210,000) | Recombinant Pf-apPOL, molecular beacon fluorescence, 1.5 h
Large screens that a line does not name were inactive; ! = a repeat was not active. Cut-off read from the data, not from the text of the source: active = inhibition above about 50%; inactive = the rest.

CCC(=O)Nc1cccnc1-c1ccc(C(=O)Nc2ccccc2OC)cc1	none
CC(=O)NCc1csc(C2CCN(C(=O)c3ccccc3F)CC2)n1	none
COc1ccc(Cc2[nH]n3c(=O)cc(-c4ccc([N+](=O)[O-])cc4)nc3c2-c2ccccc2)cc1	mHTT CaM bind 71
Cc1cc(C)c[n+](CC(=O)c2cccc([N+](=O)[O-])c2)c1	none
O=C(NCCCN1CCCC1)c1cc2cn(C3CC3)cc2s1	mHTT CaM bind 99, Pf apPOL block 108
c1cc(-c2nc3ccccc3[nH]2)nc(-c2nc3ccccc3[nH]2)c1	mHTT CaM bind 78
Cc1ccc(NC(=O)N2CC3CCCN3c3ccccc32)cc1F (centres undefined)	mHTT CaM bind 90
CC1C/C(=C\c2cccn2C)C(=O)/C(=C/c2cccn2C)C1 (centres undefined)	mHTT CaM bind 99
CCOC(=O)CNC(=O)C1CN(C(=O)c2cc(C)on2)C1	none
CS(=O)(=O)N(Cc1ccon1)c1ccc2c(c1)OCO2	none (no result: Pf apPOL block)
COc1cc(CN2CCN(c3cccc(C)c3C)CC2)cc(OC)c1OC	none
CCCN1CCc2nc(SCc3ccccc3F)[nH]c(=O)c2C1	none
CC1CCN(C(=O)C2CC(=O)N(c3ccccc3)C2)CC1 (centres undefined)	none
Cc1nn(-c2ccccc2)c(N2CCOCC2)c1[N+](=O)[O-]	none (no result: mHTT CaM bind)
CCN(CC)c1ccc(CN2CCSCC2)cc1	none
CCNC(=O)c1cc(N2CCCC2)nc2ccccc12	none
O=C(Nc1ccc2nc(-c3ccco3)c(-c3ccco3)nc2c1)N1CCSCC1	mHTT CaM bind 84
Cc1nn(Cc2ccccc2Cl)c(C)c1NC(=O)c1noc2c1CCCCC2	none
COc1ccc(-c2[nH]ncc2Oc2ccc(Cl)cc2)c(O)c1	mHTT CaM bind 66
Cc1ccc(Cl)cc1N1CCN(C(=O)c2noc3c2CCCC3)CC1	mHTT CaM bind 96
CCOc1cccc(=NCc2ccccc2)c2c(C)[nH]c(C)c12	mHTT CaM bind 76.0
CC(C)(C)C(=O)Nc1ccc2c(c1)CC(=O)N2	none
O=[N+]([O-])c1cc(C=Nc2ccc3nc(-c4ccccc4)[nH]c3c2)c(O)c([N+](=O)[O-])c1	none
CSc1cccc(NC(=O)N2CCN(C)c3ccccc32)c1	mHTT CaM bind 80
CN1CCCc2cc(C(CNC(=O)C34CC5CC(CC(C5)C3)C4)N3CCCC3)ccc21 (centres undefined)	none
COC(=O)C1C2C=CC3(CN(c4cccc(C)c4)C(=O)C13)O2 (centres undefined)	mHTT CaM bind 66
COc1cccc(/C=C2/C(=O)N(c3ccc(Cl)c(Cl)c3)N=C2C)c1O	mHTT CaM bind 60.0
Cc1cccc(CSc2nnc(CNC(=O)c3ccc(S(=O)(=O)N(C)C)cc3)o2)c1	none
CN(c1ccc(Cl)cc1)c1cc2c(c3c1ccn3C)C1CCC2O1 (centres undefined)	mHTT CaM bind 100
O=C(CN(C1CCCCC1)S(=O)(=O)c1ccc(Br)cc1)NC1CC1	none
Cc1nn(C)c2c(N3CCCC(C(=O)NCc4ccc(Br)cc4)C3)nccc12 (centres undefined)	none
COc1ccc(C=CC(=O)N2CCC3(CC2)CC(=O)c2ccccc2O3)cc1OC	none
COc1cc(CNc2ccc(F)c(Cl)c2)c([N+](=O)[O-])cc1OC	mHTT CaM bind 62
O=C(c1cc(=O)c2ccccc2o1)N1CCN(Cc2nc(-c3ccc(F)cc3)cs2)CC1	none
Cn1nc(C(=O)NCc2ccc(F)cc2)c2c1CCN(C(=O)c1cccc(F)c1)C2	none
COc1ccc(Oc2c(C)oc3cc(OC(=O)c4ccc([N+](=O)[O-])cc4)ccc3c2=O)cc1	none
CCOC(=O)NC1=C(C#N)C=Nc2ccccc2N1	none (no result: mHTT CaM bind)
COc1ccc(OC)c(/C=C2\C(=O)NN(c3ccc(C)c(Cl)c3)C2=O)c1	none
O=C(CSc1nccn1-c1cccc(Cl)c1)Nc1cc(C(F)(F)F)ccc1Cl	none
CCOc1ccc(-c2csc(NC(=O)c3cncc(Br)c3)n2)cc1	none
Cc1ccccc1Cn1nc(C)c(NC(=O)c2noc3c2CCCC3)c1C	none
Cc1ccc(NC(=O)N2CC3CCCN3c3ccccc32)cc1C (centres undefined)	mHTT CaM bind 84
CN1CCN(c2ccc([N+](=O)[O-])c(-n3nc(-c4ccccc4)c4ccccc4c3=O)c2)CC1	mHTT CaM bind 55!
O=c1cc(CN2CCN(c3cccc(Cl)c3)CC2)occ1OCc1ccccc1	none
Oc1ccc(C2Oc3ccccc3C3CC(c4cccs4)=NN32)cc1 (centres undefined)	mHTT CaM bind 51
O=C(Nc1nc(C(=O)N2CCN(c3cccc(C(F)(F)F)c3)CC2)co1)C1CC1	none
O=C(O)C1CCCCC1C(=O)NCc1ccc(Cl)cc1 (centres undefined)	none
CCc1ccc(NC(=O)N2CCC(n3c(-c4ccco4)nc4cccnc43)C2)cc1 (centres undefined)	mHTT CaM bind 51
CC1=NN(C(=O)c2cc(Br)ccc2O)C(O)(c2ccccc2)C1 (centres undefined)	mHTT CaM bind 98
Cc1ccc2[nH]c3c(c2c1)CN(C)CC3	none
Clc1ccccc1N1CCN(C/C=C/c2ccccc2)CC1	mHTT CaM bind 62.4
CCc1cccc(C)c1NC(=O)CN(C)S(=O)(=O)c1ccc2[nH]c3c(c2c1)CCCC3	none
CCCOc1ccc(C(Nc2ccccn2)c2ccc3cccnc3c2O)cc1 (centres undefined)	mHTT CaM bind 97.0
CC(=O)C1=C(C)NC(SCC(=O)c2ccc(Cl)cc2)=C(C#N)C1c1sccc1C (centres undefined)	none
Cc1ccccc1CSCc1ccc(C(=O)N2CCC(c3ccncc3)CC2)o1	mHTT CaM bind 58
O=C1c2ccccc2-c2c1cccc2C(=O)N1CCOCC1	none
O=C(CSc1cccc2cccnc12)c1ccc(F)cc1	none
O=[N+]([O-])c1ccc(C=Nc2ccc(S(=O)(=O)Nc3nccs3)cc2)cc1	mHTT CaM bind 62.0
COc1cccc(NC2=C(N(C)C)C(=O)c3ccccc3C2=O)c1	mHTT CaM bind 58
CCOC(CNC(=O)Cn1cnc2sc3c(c2c1=O)CCCC3)OCC	none
CC(C)c1noc(C2CCCCN2CC(=O)Nc2ccccn2)n1 (centres undefined)	none
O=C(Nc1ccccc1)N1CCC(n2c(-c3ccco3)nc3cccnc32)C1 (centres undefined)	none
COc1ccccc1-n1cc2c(c1-c1ccccc1)c(=O)n(C)c(=O)n2C	none
C=CCOc1ccc(C=Nc2ccc(C(C)C)cc2)c(O)c1	none
COc1cccc(C=C2Oc3cc(OCC(C)=O)ccc3C2=O)c1	none
COc1ccc(-c2ccc(C(=O)N3CCCCC3C)s2)c(OC)c1OC (centres undefined)	none
CC1CCN(C(=O)C2c3ccccc3CCN2CC(=O)Nc2cccc(Cl)c2)CC1 (centres undefined)	mHTT CaM bind 59.5
COc1cccc(C2C(C(=O)Nc3ccccc3)=C(C)Nc3nc(-c4ccccc4)nn32)c1OC (centres undefined)	mHTT CaM bind 70
Cc1ccc(C2C3CN(Cc4ccccc4)CC=C3C(C(=O)O)=C(N)C2(C#N)C#N)o1 (centres undefined)	mHTT CaM bind 52.0
O=C(NCC#CCN1CCc2ccccc2C1)c1cc2ccccc2[nH]1	none
CNC(=O)CC1CCN(c2ccnc(NC)n2)CC1	Pf apPOL block 93.1
C=CCc1cc(Cl)ccc1OCCNCCO	none
O=C1NC(=S)NC1=Cc1ccccc1	none
Cc1nc2c(C(=O)NC3CCCCC3)cnn2c(C)c1Cc1ccc(Cl)cc1	none
COc1ccc(-c2c(C)c3ccc(OCC(N)=O)cc3oc2=O)cc1OC	none
COc1ccc2c(c1)-c1onc(C(=O)NCCC(C)C)c1CC2	none
Cc1ccc(NC(=O)c2cc3ccccc3oc2=O)c(Br)c1	none
